The list is not random: actives were taken first. Their share in the collection is about 1.5%.
MRP reversal: reversal of MRP1-mediated doxorubicin resistance, primary screen, H69AR cells, doxorubicin co-treatment. AID 602, 2007. 85,000 tested, 0.04% active. differential viability (reversal), % at 10 µM. H69AR cells + 2 uM doxorubicin, CellTiter-Glo, 72 h;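 active = viability drop by adding the cancer drug above about 55%, with treated viability meeting a 40% cutoff, limit read from the data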;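 note: viability without doxorubicin minus viability with 2 µM doxorubicin for each compound; larger differential means the compound sensitizes cells more to doxorubicin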
MRP1 act: H69AR viability gain despite doxorubicin, primary screen, MRP-1 activator project, H69AR cells, CellTiter-Glo | viability increase, % at 10 µM | viability rescue | AID 799, 2007 | 140,000 tested, 0.61% active;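 active = viability gain under doxorubicin at or above a set limit, the compound median plus 3 SD, cut at about 4.7% in these data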;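 note: MRP-1 overexpressing cells given doxorubicin 25 µM after compound pretreatment; 18-22 h compound pretreatment then 72 h with doxorubicin before readout; 0% = doxorubicin-only wells and 100% = vehicle-treated cells without doxorubicin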
FAK blocker: FAK kinase inhibitors, primary screen, biochemical; biochemical FAK kinase activity assay; inhibition, %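 (tested at 7 µM)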; 97,000 tested, 0.84% active; in the data active = inhibition above about 19%;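 note: 0% = DMSO and 100% = reference compound high control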
CD11b adhes enh: enhancers of CD11b/CD18 adhesion to fibrinogen, primary screen, K562 cells, luminescence; activation, % at 10 µM; ATPlite luminescence; AID 1499, 2009; Integrin beta-2 (Homo sapiens) + Integrin alpha-M (Homo sapiens), P05107+P11215; 93,000 tested, 0.07% active;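 active = 10 µM primary screen giving 50% or more activity, confirmed by 40% or more on retest at that dose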
Mac1 fbg inh: inhibitors of CD11b/CD18 adhesion to fibrinogen, primary screen, K562 cells, luminescence | Integrin beta-2 (Homo sapiens) + Integrin alpha-M (Homo sapiens), P05107+P11215 | ATPlite luminescence; Mn2+ added to activate the integrin | inhibition, % at 10 µM | 93,000 tested, 0.54% active | AID 1497, 2009;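 active = primary inhibition of 50% or more at 10 µM, then 40% or more on retest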
Phagocyt inh: inhibitors of macrophage phagocytosis, primary screen, imaging, J774A.1 cells, IgG beads; inhibition, % at 5 µM; AID 1029, 2008; 110,000 tested, 0.07% active; J774A.1 macrophage IgG-bead phagocytosis;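 active = inhibition above the mean of the plate negative controls plus 5 SD, cut at about 13% in these data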;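 note: phagocytic index as fraction of beads internalized from green versus red external bead signal; plate controls were DMSO negative control for no effect and cytochalasin-D positive control for full effect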
Numbers without * were called inactive; x = no result shown.

SMILES | MRP reversal | MRP1 act | FAK blocker | CD11b adhes enh | Mac1 fbg inh | Phagocyt inh
CC12CCC(c3nnc(SCc4ccc(Cl)cc4)nc31)C2(C)C (centres undefined) | 14.3 | 5.7* | -0.8 | x | x | x
Clc1ccc(OCCSCc2nc3ccccc3[nH]2)cc1 | x | -1.2 | 3.2 | -11.9 | 76.1* | 0.5
CCOC(=O)COc1ccc(S(=O)(=O)NCc2cccnc2)cc1 | -5.8 | 0.0 | -0.9 | -1.2 | 4.3 | -2.5
Cc1ccc(C(c2nnnn2CS(=O)(=O)c2ccc(C)cc2)N2CCN(c3ncccn3)CC2)cc1 (centres undefined) | -8.3 | 10.6* | 0.1 | x | x | x
Cc1cccc(NC(=O)CC2SC(=O)N(c3ccccc3)C2=O)c1 (centres undefined) | -1.0 | 8.9* | 0.2 | -4.8 | 0.6 | -1.5
C=CCNC(=O)NS(=O)(=O)c1ccc(C)cc1 | 0.9 | 0.0 | 0.3 | -0.4 | -10.0 | 3.0
CCCCNc1oc(-c2ccc(OC)cc2)nc1S(=O)(=O)c1ccccc1 | 6.5 | 6.2* | 2.8 | 0.8 | -7.2 | x
CCN(CC)S(=O)(=O)c1cccc(NC(=O)C(=O)c2c(-c3ccccc3)cc3ccccn23)c1 | x | 4.1 | 1.4 | 4.2 | 10.3 | -1.7
CCCn1c(=O)n(C)c(=O)c2c(SCC(=O)NCc3ccco3)nc(C3CC3)nc21 | -14.7 | -1.2 | 2.3 | 5.8 | -23.6 | -0.6
Cc1cc(C)cc(OCC(=O)Nc2cccc(-c3nc4ncccc4o3)c2)c1 | 5.5 | -3.2 | 1.5 | -2.7 | 3.7 | 1.8
Cc1nnc(NC(=O)CSc2nc3ccccc3o2)s1 | 15.7 | 0.8 | -1.1 | x | x | x
CCCCCCCC(=O)N/N=C(\C)c1cccnc1 | 8.6 | -1.7 | -2.5 | x | x | x
COc1ccc(C2=NO[C@@H]3C(=O)N(c4c(C)cccc4C)C(=O)[C@H]23)cc1OC | -12.3 | -2.0 | 8.5 | 0.5 | -17.2 | -0.4
O=C(N/N=C\c1ccc(-c2ccc([N+](=O)[O-])cc2)o1)C1COc2ccccc2O1 (centres undefined) | x | -0.7 | x | x | x | -4.0
O=C(CN1C(=O)C2CC=CCC2C1=O)NCC1COc2ccccc2O1 (centres undefined) | -13.2 | -3.5 | 2.9 | x | x | x
COc1ccc(-c2c(C#N)c(N)nc3sc(C(=O)c4ccccc4)c(N)c23)cc1 | x | 11.5* | x | 44.1 | -2.9 | -11.3
CCN1CCN(c2nc3ccccc3nc2C(C#N)S(=O)(=O)c2ccc(C)c(C)c2)CC1 (centres undefined) | 2.2 | -0.8 | 2.1 | -4.4 | 3.2 | -0.8
Cn1c(N)c(C(=O)COC(=O)[C@H](Cc2ccccc2)N2C(=O)c3ccccc3C2=O)c(=O)n(C)c1=O | x | -0.8 | x | x | x | -5.0
Cc1cccc(OCCNC(=O)c2ccc(Oc3ccc(C(F)(F)F)cc3[N+](=O)[O-])cc2)c1 | x | 8.2* | 2.4 | -4.2 | 13.1 | -4.1
CC(C)CC(=O)Nc1nc(=S)ss1 | -3.3 | -0.3 | -0.6 | -6.1 | 75.0* | -1.7
Cc1ccc(C)c(N2CCN(C(=O)c3ccc4nc(-c5ccco5)c(-c5ccco5)nc4c3)CC2)c1 | 0.7 | 9.9* | 2.3 | 13.8 | 5.0 | -2.4
Cc1ccccc1NC(=O)C1CCCN1/C=C/C(=O)C(F)(F)F (centres undefined) | x | -0.8 | x | -2.2 | -2.7 | -9.7
CS(=O)(=O)N(CC(=O)Nc1ccc(CC#N)cc1)c1ccc(C23CC4CC(CC(C4)C2)C3)cc1 | x | -4.9 | -4.0 | -1.5 | -7.8 | 1.1
O=c1c(Sc2ccccc2)c(C(F)(F)F)[nH]n1-c1ccccc1 | 8.7 | 0.6 | -6.0 | -1.6 | 55.5* | -1.4
CCCCNc1cc(C)nc(NCc2ccccc2)n1 | -30.0 | -5.4 | 1.9 | -12.9 | 85.4* | 0.7
SMILES | MRP reversal | MRP1 act | FAK blocker | CD11b adhes enh | Mac1 fbg inh | Phagocyt inh
c1ccc(OCCCCn2cnc3ccccc32)cc1 | 3.2 | 1.5 | 3.4 | -9.2 | 63.1* | -2.0
CCN(CC)S(=O)(=O)c1cccc(C(=O)c2c(C)cc3ccccn23)c1 | x | 4.8* | x | x | x | -7.2
CCCC1Nc2ccc(C(=O)O)cc2C2C=CCC12 (centres undefined) | x | -1.3 | x | x | x | x
COc1ccc(/C=c2/sc3nc(-c4ccccc4)c(-c4ccccc4)n3c2=O)cc1 | x | 0.3 | x | 2.3 | -0.2 | -4.6
Clc1cccc(N/N=C/c2ccc(N3CCOCC3)s2)c1 | x | -2.3 | x | x | x | -1.5
O=C(Nc1ccccc1O)c1ccccc1O | -19.9 | -4.5 | 3.1 | -3.8 | 69.2* | -0.7
CCN=C1SC(CC(=O)NCCc2ccc(OC)cc2)C(=O)N1CC (centres undefined) | x | -0.1 | 0.6 | -0.3 | 9.6 | 0.0
CCCCNC(=O)c1ccc(S(=O)(=O)c2ccc(Cl)cc2)c(NC(C)=O)c1 | 11.4 | -0.8 | 1.5 | -0.1 | -1.2 | x
CCOC(=O)C(Oc1ccc2c(-c3ccc(OC)cc3)cc(=O)oc2c1C)c1ccccc1 (centres undefined) | x | 0.3 | -3.6 | x | x | x
O=C(NCCC1=CCCCC1)C(=O)NCC(c1ccco1)N1CCN(c2ccc(F)cc2)CC1 (centres undefined) | x | -0.1 | x | x | x | -8.8
CCC(C)NC(=O)Cn1c(=O)n(CCCCC(=O)NCc2ccco2)c(=O)c2ccccc21 (centres undefined) | 0.8 | -3.1 | -0.5 | 0.4 | -7.0 | 0.0
COc1cccc(N2CCN(C(=S)NCc3ccco3)CC2)c1 | x | -1.7 | -1.5 | x | x | x
O=C(O)c1cnc(-c2ccccc2)nc1Sc1ccc(Cl)cc1 | x | -2.3 | -10.5 | -11.6 | 90.5* | x
Cc1ccc(N=Nc2c(N)[nH]n3c(=O)cc(-c4ccccc4)nc23)cc1 | x | 6.0* | -8.9 | x | x | x
C=CC[C@H]1CC(Cc2ccccc2)=C[C@H](CC=C)N1 | x | -2.2 | x | x | x | -0.7
CCCCCCCC1CC(CSc2ncn[nH]2)OC1=O (centres undefined) | 8.7 | 10.1* | 1.8 | x | x | x
c1ccc(NCc2cccnc2)cc1 | 6.2 | -0.2 | -0.5 | 3.8 | -4.5 | 2.0
N#CC1=C(N)N(c2ccc(Br)cc2)C2=C(C(=O)CCC2)C1c1cccnc1 (centres undefined) | 58.8* | -4.8 | x | -3.4 | 5.0 | 6.5
NS(=O)(=O)c1ccc(CCNc2ncnc3sccc23)cc1 | -8.2 | -0.2 | 11.0 | -4.3 | 81.8 | -1.4
O=C(O)c1ccc2c(c1)-c1nc3ccccc3n1C2=O | x | 0.7 | 0.3 | -2.8 | -31.0 | -0.2
COc1ccc(O)c(/C=N/NC(=O)c2ccc(CSc3nc(C)cc(C)n3)cc2)c1 | x | -0.8 | x | x | x | -11.2
COc1ccc(/C=C2/N=C(SC3CCOC3=O)N(c3cccc(OC)c3)C2=O)cc1 (centres undefined) | x | 5.2* | x | 14.2 | 2.3 | -11.5
CCOC(=O)C1=C(C)Nc2sc(C(=O)c3ccc(C)cc3)c(N)c2C1c1ccc(C(=O)OC)cc1 (centres undefined) | x | 6.5* | x | x | x | 7.6
CC1c2nc3ccccc3n2C(CC(=O)NCc2ccccn2)C(=O)N1Cc1ccccc1 (centres undefined) | x | -0.9 | x | -2.7 | 1.2 | -0.4
Cc1n[nH]c(C)c1Sc1ccccc1N=Cc1cc(Cl)cc([N+](=O)[O-])c1O | 19.9 | -0.8 | -0.7 | -5.5 | 57.3* | -0.8
O=C(CSc1ccc(Cl)cc1)Nc1ccccc1N1CCN(C(=O)c2ccccc2)CC1 | x | -0.1 | 6.0 | -2.9 | 6.8 | -0.5
CCc1nnc(NC(=O)C2COc3ccccc3O2)s1 (centres undefined) | 15.7 | 5.1* | -2.6 | -0.1 | 0.5 | x
CC(C)(C)c1cc(S(=O)(=O)CCc2ccccn2)cc(C(C)(C)C)c1F | -9.7 | 2.8 | -0.3 | 4.4 | -12.9 | 153.3*
Cc1cccc(S(=O)(=O)C(C#N)c2nc3ccccc3nc2N2CC(C)OC(C)C2)c1 (centres undefined) | -13.1 | -1.6 | -6.9 | -9.3 | 94.6* | -1.3

Compound activity from PubChem BioAssay.
